Inconclusive results are not listed. Entries that show only a call come without a potency. Active and inactive are the calls of the source. Calls follow the shape of the dose curve; as a rule, active = well fitted curve in the direction sought with a large enough effect; inconclusive = small, poorly fitted or top-dose-only effect, or another doubt; inactive = no such curve, though single readings can be large; an effect the other way counts as inactive or inconclusive.
What was measured:
[1] = qHTS assay for measurement of the activity of small molecule inhibitors on Zika virus induced Caspase-3 activity in human astrocytoma cells (AID 1224859); settings: SNB-19 ZIKV-induced caspase-3/7, luminescence, 6 h; series mostly up to 45.7 µM
Method in brief: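 Percent inhibition of virus-induced caspase-3/7 signal is calculated against uninfected and ZIKV-infected control cells. Cells are SNB-19, infected at 2 FFU/cell for 6 h after 1 h compound exposure.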

[2] = NS1 protein of Zika virus - qHTS assay to identify small molecule inhibitors in human HEK 293 cells (AID 1347053); settings: HEK293 ZIKV MR766 infection, NS1 TR-FRET, 24 h; series mostly up to 46.1 µM; also: nearly all actives have a fitted effect of over 55% in size
Method in brief: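 In this cell-based screen, HEK 293 cultures received compound for one hour before Zika MR766 at MOI = 0.5. NS1 was quantified 24 hours later by TR-FRET, normalized to virus-free wells and infected wells.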

[3] = qHTS of pediatric cancer cell lines to identify multiple opportunities for drug repurposing: Primary screen for TC32 cells (AID 1347089); settings: TC32 Ewing sarcoma viability, CellTiter-Glo luminescence, 48 h; series mostly up to 45.8 µM; also: nearly all actives have a fitted effect of over 60% in size
Method in brief: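 Measured quantity: luminescence from CellTiter-Glo, reflecting metabolically active TC32 cells following 48 h of compound. Curves came straight from multi-point titrations, with 8 or 11 points in primary and 11 in confirmatory screening.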

[4] = qHTS of pediatric cancer cell lines to identify multiple opportunities for drug repurposing: Primary screen for SJ-GBM2 cells (AID 1347091); settings: SJ-GBM2 viability, CellTiter-Glo luminescence, 48 h; series mostly up to 46 µM; also: potency is read from the fitted curve at half-maximal effect
Method in brief: (§1)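 Viability measured as metabolically active cells via CellTiter-Glo luminescence following 48 hours of compound exposure, 11-point dilutions in confirmatory testing. 500-1,000 cells/well plated 5 hours before dosing; controls were DMSO and 2.3 µM bortezomib.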

[5] = qHTS of pediatric cancer cell lines to identify multiple opportunities for drug repurposing: Primary screen for A673 cells (AID 1347092); settings: A673 Ewing sarcoma viability, CellTiter-Glo ATP luminescence, 48 h; series mostly up to 46 µM; also: nearly all actives have a fitted effect of over 45% in size; also: potency is read from the fitted curve at half-maximal effect
Method in brief: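 Cells are plated, rested 5 h, dosed by pintool, incubated 48 h, then lysed with CellTiter-Glo and read by luminescence. DMSO is the neutral control; bortezomib at 2.3 uM final is the positive control.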

[6] = qHTS of pediatric cancer cell lines to identify multiple opportunities for drug repurposing: Primary screen for SK-N-MC cells (AID 1347093); settings: SK-N-MC viability, CellTiter-Glo luminescence, 48 h; series mostly up to 46 µM
Method in brief: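 Metabolically active cells were quantified by ATP-dependent luminescence (CellTiter-Glo, 15 min at room temperature) following 48 h treatment. Cells had been plated at 500-1,000 per well and settled for 5 h beforehand.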

[7] = qHTS of pediatric cancer cell lines to identify multiple opportunities for drug repurposing: Primary screen for BT-37 cells (AID 1347094); settings: BT-37 viability, CellTiter-Glo luminescence, 48 h; series mostly up to 57.3 µM; also: potency is read from the fitted curve at half-maximal effect
Method in brief: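 Readout: CellTiter-Glo luminescence, 48 h treatment. Controls DMSO (neutral) and bortezomib 2.3 µM final (positive). Potency and efficacy taken from primary-screen concentration-response curves.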

[8] = P-glycoprotein substrates identified in KB-8-5-11 adenocarcinoma cell line, qHTS therapeutic library screen (AID 1346987); settings: KB-8-5-11 (P-gp overexpressing) viability, CellTiter-Glo, 72 h; series mostly up to 44.5 µM; also: nearly all actives have a fitted effect of over 65% in size
Method in brief: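 Luminescence from CellTiter-Glo, read 5 min after addition, quantified survival of KB-8-5-11 (P-gp-overexpressing) cells exposed to compounds for 72 h. AC50 was derived from concentration-response curves.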

[9] = qHTS of pediatric cancer cell lines to identify multiple opportunities for drug repurposing: Primary screen for DAOY cells (AID 1347090); settings: DAOY medulloblastoma viability, CellTiter-Glo luminescence, 48 h; series mostly up to 46 µM; also: nearly all actives have a fitted effect of over 55% in size
Method in brief: as §1

SMILES	outcome [1]	Potency [2]	Potency [3]	Potency [4]	Potency [5]	Potency [6]	Potency [7]	Potency [8]	Potency [9]
CC(C)=CCC/C(C)=C/CC/C(C)=C/C(=O)OCC(=O)[C@@]1(O)CC[C@H]2[C@@H]3CCC4=CC(=O)C=C[C@]4(C)[C@H]3[C@@H](O)C[C@@]21C	inactive	inactive	inactive	13.3 µM (active)	inactive	inactive	inactive		
CO[C@@]1(NC(=O)CSC[C@@H](N)C(=O)O)C(=O)N2C(C(=O)O)=C(CSc3nnnn3C)CS[C@@H]21	inactive	inactive	inactive	inactive	inactive	inactive	inactive	inactive	inactive
CCOc1ccccc1OCC1CNCCO1 (centres undefined)	inactive	inactive	inactive	inactive	inactive	inactive	inactive		inactive
CCCc1ncc(C(=O)O)s1	inactive	inactive	inactive	inactive	inactive		inactive		inactive
C[C@H]1C[C@@H]2[C@H]([C@@H](O)C[C@@]3(C)[C@H]2CC[C@]3(O)C(=O)CO)[C@@]2(C)C=CC(=O)C=C12	inactive	inactive	inactive	inactive		inactive	inactive		inactive
CN1CCC(Nc2ncc3ncnc(Nc4ccc(F)c(Cl)c4)c3n2)CC1	inactive		inactive	inactive	21.1 µM (active)		17.4 µM (active)	inactive	inactive
COC(=O)c1cc(Cl)ccc1NS(=O)(=O)C(F)(F)F	inactive	inactive	inactive	inactive	inactive	inactive	inactive		inactive
Cc1coc2ccccc2c1=O	inactive		inactive	inactive	inactive	inactive	inactive		inactive
CCCOc1ccc2c(c1)CC[C@@H]1[C@@H]2CC[C@]2(C)C(OC)CC[C@@H]12 (some centres undefined)	inactive	inactive	inactive	inactive		inactive	inactive		inactive
COc1cc2c(cc1OC)C(=O)CC2	inactive	inactive	inactive	inactive	inactive		inactive		inactive

From PubChem BioAssay (NCATS)
